# Results published in ChEMBL document CHEMBL1961873, “Compounds: GSK PKIS; Assays: Nanosyn kinase panel” (2012).
# Columns and labels:
# [1] = molecular target: Calcium/calmodulin-dependent protein kinase type II subunit alpha (Homo sapiens) (UniProt Q9UQM7); details: at 1 µM;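 note: reported value is a mean percent inhibition of CAMK2A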
# [2] = molecular target: Calcium/calmodulin-dependent protein kinase type II subunit delta (Homo sapiens) (UniProt Q13557); details: at 0.1 µM
# [3] = molecular target: Calcium/calmodulin-dependent protein kinase type II subunit delta (Homo sapiens) (UniProt Q13557); details: at 1 µM
# [4] = molecular target: T1, Calcium/calmodulin-dependent protein kinase type IV (Homo sapiens) (UniProt Q16566); details: at 0.1 µM
# T1 sequence (whole entry): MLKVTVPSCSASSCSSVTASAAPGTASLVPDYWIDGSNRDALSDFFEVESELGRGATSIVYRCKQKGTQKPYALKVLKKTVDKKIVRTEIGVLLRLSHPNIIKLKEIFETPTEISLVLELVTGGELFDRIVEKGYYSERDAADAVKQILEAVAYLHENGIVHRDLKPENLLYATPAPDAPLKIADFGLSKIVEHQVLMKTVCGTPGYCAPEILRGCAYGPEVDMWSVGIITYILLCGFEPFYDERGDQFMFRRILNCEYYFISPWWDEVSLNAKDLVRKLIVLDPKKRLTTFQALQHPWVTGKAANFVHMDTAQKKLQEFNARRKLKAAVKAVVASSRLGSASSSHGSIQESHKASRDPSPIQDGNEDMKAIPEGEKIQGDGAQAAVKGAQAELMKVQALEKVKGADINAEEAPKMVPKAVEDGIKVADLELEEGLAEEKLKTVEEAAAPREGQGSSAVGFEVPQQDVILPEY
# [5] = molecular target: T1, Calcium/calmodulin-dependent protein kinase type IV (Homo sapiens); details: at 1 µM
# [6] = molecular target: T2, Serine/threonine-protein kinase Chk1 (Homo sapiens) (UniProt O14757); details: at 0.1 µM
# T2 sequence (whole entry): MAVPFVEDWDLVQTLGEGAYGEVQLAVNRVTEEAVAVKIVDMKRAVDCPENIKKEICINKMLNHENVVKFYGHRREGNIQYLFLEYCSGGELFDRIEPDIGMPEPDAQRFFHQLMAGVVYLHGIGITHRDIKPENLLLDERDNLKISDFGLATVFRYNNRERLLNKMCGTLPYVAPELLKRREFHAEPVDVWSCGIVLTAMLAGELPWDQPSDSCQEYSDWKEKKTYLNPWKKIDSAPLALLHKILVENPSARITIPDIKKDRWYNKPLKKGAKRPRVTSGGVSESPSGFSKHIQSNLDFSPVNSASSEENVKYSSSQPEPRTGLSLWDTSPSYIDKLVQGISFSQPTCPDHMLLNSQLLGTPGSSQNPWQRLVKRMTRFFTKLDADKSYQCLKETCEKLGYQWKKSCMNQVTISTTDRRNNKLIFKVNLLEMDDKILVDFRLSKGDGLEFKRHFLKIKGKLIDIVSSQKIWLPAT
# [7] = molecular target: T2, Serine/threonine-protein kinase Chk1 (Homo sapiens); details: at 1 µM
# [8] = molecular target: Serine/threonine-protein kinase Chk2 (Homo sapiens) (UniProt O96017); details: at 0.1 µM
# Serine/threonine-protein kinase Chk2 (Homo sapiens), sequence (O96017 whole entry): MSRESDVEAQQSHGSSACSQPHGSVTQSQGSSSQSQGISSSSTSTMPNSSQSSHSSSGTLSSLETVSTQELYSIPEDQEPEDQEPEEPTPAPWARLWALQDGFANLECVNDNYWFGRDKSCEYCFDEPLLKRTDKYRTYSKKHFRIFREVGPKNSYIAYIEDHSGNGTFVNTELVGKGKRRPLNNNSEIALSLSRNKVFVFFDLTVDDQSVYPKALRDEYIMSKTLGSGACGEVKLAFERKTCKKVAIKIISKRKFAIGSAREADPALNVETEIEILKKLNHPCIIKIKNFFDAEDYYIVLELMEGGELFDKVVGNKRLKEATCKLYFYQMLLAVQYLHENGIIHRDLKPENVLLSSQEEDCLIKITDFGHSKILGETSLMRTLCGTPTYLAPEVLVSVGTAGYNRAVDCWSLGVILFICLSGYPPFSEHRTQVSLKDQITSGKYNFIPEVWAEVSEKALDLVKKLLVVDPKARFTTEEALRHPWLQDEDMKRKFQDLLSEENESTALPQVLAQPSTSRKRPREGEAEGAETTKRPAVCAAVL
# [9] = molecular target: Serine/threonine-protein kinase Chk2 (Homo sapiens) (UniProt O96017); details: at 1 µM
# [10] = molecular target: Death-associated protein kinase 1 (Homo sapiens) (UniProt P53355); details: at 0.1 µM
# Death-associated protein kinase 1 (Homo sapiens), sequence (P53355 whole entry, looked up): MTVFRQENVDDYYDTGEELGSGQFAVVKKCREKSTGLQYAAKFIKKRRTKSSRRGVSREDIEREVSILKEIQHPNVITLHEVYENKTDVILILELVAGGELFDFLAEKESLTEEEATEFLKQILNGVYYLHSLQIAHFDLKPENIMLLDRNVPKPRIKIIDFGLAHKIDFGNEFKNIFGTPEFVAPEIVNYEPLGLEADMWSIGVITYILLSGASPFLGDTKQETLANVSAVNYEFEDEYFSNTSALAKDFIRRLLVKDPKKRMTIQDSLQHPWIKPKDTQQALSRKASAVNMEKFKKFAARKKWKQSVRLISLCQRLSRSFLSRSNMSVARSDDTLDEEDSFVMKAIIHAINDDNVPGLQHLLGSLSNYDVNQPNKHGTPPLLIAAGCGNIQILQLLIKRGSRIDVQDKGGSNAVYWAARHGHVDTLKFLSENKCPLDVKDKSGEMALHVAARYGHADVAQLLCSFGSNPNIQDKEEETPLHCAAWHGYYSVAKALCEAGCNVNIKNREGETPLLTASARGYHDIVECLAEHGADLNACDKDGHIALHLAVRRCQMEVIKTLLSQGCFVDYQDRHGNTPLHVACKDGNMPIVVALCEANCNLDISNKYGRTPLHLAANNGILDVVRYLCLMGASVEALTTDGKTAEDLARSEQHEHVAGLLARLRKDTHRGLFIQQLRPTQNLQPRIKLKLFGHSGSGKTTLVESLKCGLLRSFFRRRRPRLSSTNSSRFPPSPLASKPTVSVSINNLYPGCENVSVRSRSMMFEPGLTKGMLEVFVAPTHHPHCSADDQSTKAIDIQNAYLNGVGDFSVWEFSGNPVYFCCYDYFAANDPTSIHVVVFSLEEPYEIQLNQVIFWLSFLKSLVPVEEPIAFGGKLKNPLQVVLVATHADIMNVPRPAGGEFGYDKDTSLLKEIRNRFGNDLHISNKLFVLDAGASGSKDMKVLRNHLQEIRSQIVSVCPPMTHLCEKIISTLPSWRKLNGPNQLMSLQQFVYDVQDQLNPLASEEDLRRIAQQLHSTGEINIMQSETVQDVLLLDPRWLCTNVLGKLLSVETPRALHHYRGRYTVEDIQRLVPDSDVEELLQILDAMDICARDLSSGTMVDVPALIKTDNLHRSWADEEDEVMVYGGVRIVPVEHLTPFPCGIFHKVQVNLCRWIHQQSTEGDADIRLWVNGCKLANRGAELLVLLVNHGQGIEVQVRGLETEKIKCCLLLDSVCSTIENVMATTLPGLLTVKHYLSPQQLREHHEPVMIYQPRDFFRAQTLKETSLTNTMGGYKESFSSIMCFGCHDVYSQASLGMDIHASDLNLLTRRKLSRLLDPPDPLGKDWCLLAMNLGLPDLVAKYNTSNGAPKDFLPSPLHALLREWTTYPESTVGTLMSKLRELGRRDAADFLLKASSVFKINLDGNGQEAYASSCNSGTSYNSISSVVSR
# [11] = molecular target: Death-associated protein kinase 1 (Homo sapiens) (UniProt P53355); details: at 1 µM
# [12] = molecular target: T3, Serine/threonine-protein kinase DCLK2 (Homo sapiens) (UniProt Q8N568); details: at 0.1 µM
# T3 sequence (whole entry): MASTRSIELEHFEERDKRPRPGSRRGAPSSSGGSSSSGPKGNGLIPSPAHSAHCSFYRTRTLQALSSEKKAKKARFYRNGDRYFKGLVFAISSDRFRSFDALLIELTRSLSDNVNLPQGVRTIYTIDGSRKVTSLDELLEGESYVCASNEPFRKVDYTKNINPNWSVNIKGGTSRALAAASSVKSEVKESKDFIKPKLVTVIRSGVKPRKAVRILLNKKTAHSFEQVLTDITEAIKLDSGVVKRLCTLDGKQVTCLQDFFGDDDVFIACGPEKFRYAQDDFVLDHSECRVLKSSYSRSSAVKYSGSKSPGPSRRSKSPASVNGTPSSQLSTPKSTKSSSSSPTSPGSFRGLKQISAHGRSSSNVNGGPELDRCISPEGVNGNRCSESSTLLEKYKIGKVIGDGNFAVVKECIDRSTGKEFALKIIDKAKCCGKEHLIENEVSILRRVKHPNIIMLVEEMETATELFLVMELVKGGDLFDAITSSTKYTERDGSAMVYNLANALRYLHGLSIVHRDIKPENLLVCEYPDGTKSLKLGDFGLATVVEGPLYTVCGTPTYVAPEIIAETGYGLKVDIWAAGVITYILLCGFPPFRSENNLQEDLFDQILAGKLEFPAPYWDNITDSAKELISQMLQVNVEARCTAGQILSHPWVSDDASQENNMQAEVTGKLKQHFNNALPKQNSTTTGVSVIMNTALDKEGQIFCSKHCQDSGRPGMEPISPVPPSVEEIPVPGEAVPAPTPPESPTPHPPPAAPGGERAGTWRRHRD
# [13] = molecular target: T3, Serine/threonine-protein kinase DCLK2 (Homo sapiens); details: at 1 µM
# [14] = molecular target: MAP kinase-activated protein kinase 2 (Homo sapiens) (UniProt P49137); details: at 0.1 µM
# MAP kinase-activated protein kinase 2 (Homo sapiens), sequence (P49137 whole entry, looked up): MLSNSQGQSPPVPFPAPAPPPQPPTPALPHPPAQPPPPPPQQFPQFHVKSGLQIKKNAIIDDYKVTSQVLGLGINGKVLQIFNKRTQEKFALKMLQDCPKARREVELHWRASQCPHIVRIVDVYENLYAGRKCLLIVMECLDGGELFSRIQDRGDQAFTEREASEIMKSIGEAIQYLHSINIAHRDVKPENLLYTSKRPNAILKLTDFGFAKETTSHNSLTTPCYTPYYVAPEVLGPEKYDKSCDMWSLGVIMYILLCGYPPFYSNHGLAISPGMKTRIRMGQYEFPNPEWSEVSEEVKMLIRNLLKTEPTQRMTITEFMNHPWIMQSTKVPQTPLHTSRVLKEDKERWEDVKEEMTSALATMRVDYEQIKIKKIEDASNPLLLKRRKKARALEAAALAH
# [15] = molecular target: MAP kinase-activated protein kinase 2 (Homo sapiens) (UniProt P49137); details: at 1 µM
# [16] = molecular target: MAP kinase-activated protein kinase 3 (Homo sapiens) (UniProt Q16644); details: at 0.1 µM
# MAP kinase-activated protein kinase 3 (Homo sapiens), sequence (Q16644 whole entry, looked up): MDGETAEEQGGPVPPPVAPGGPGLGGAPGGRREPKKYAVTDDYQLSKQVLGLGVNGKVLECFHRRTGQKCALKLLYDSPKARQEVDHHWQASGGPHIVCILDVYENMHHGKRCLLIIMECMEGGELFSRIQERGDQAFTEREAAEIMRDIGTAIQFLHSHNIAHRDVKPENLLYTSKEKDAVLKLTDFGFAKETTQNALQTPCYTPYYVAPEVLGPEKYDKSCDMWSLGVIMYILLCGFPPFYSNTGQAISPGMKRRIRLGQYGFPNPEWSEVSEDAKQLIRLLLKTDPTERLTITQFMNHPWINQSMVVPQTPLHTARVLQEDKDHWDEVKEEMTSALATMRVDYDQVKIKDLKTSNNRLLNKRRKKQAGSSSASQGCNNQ
# [17] = molecular target: MAP kinase-activated protein kinase 3 (Homo sapiens) (UniProt Q16644); details: at 1 µM
# [18] = molecular target: Serine/threonine-protein kinase MARK1 (Homo sapiens) (UniProt Q9P0L2); details: at 0.1 µM
# Serine/threonine-protein kinase MARK1 (Homo sapiens), sequence (Q9P0L2 whole entry, looked up): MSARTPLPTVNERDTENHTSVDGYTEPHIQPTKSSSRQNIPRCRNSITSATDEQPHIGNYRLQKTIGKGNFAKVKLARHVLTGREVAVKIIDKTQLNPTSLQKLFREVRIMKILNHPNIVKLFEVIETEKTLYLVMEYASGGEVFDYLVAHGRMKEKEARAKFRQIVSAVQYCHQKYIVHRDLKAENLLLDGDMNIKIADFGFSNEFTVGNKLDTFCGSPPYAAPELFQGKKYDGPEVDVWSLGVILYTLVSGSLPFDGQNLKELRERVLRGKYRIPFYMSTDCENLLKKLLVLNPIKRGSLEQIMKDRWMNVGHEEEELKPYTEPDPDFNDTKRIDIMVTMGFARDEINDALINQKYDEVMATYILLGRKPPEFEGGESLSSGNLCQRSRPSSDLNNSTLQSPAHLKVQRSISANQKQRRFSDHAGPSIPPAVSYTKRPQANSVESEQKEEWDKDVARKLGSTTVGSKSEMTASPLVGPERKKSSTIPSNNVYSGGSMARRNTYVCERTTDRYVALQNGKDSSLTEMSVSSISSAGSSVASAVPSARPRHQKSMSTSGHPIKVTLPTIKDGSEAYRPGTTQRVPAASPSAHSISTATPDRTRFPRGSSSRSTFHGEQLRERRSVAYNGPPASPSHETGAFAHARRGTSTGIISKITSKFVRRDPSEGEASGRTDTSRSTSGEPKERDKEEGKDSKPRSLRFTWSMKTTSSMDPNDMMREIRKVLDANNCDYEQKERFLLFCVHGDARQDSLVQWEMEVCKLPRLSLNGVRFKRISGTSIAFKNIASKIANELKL
# [19] = molecular target: Serine/threonine-protein kinase MARK1 (Homo sapiens) (UniProt Q9P0L2); details: at 1 µM
# [20] = molecular target: MAP/microtubule affinity-regulating kinase 3 (Homo sapiens) (UniProt P27448); details: at 0.1 µM;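 note: mean percent inhibition of MARK3 kinase activity, measured within the GSK PKIS screening panel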
# MAP/microtubule affinity-regulating kinase 3 (Homo sapiens), sequence (P27448 whole entry, looked up): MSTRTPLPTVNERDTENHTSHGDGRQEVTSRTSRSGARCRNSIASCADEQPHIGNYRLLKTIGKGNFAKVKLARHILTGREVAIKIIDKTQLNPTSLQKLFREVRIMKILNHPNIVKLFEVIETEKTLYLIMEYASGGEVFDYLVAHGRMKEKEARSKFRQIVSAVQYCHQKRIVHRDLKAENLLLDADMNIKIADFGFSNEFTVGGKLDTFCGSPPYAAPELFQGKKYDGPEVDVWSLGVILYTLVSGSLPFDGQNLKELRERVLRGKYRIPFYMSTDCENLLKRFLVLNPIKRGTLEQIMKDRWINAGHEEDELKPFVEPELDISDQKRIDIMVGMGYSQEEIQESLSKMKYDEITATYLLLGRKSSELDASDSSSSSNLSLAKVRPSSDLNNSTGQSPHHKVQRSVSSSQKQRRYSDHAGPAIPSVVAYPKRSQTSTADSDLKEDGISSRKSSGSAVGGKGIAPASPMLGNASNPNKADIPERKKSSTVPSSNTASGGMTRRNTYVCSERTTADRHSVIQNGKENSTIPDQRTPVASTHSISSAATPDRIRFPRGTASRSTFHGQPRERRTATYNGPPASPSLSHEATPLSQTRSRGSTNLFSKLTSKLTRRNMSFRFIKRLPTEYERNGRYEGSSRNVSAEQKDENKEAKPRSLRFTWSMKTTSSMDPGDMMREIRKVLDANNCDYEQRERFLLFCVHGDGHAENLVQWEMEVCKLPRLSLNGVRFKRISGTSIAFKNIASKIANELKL
# Calcium/calmodulin-dependent protein kinase type II subunit delta (Homo sapiens), sequence (Q13557 whole entry): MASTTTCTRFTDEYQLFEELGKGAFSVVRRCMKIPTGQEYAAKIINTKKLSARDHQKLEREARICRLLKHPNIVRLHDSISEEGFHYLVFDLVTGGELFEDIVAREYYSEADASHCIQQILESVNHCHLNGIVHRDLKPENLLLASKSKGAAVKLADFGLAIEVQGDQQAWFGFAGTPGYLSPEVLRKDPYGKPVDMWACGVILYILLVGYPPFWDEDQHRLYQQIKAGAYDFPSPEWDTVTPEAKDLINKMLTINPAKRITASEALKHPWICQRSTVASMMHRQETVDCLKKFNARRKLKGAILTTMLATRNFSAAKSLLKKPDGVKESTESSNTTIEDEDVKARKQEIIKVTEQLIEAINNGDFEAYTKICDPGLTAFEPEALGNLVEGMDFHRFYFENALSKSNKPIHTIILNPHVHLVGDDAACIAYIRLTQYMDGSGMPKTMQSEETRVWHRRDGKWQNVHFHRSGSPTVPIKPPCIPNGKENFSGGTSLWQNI
SMILES,inhibition [1] [%],inhibition [2] [%],inhibition [3] [%],inhibition [4] [%],inhibition [5] [%],inhibition [6] [%],inhibition [7] [%],inhibition [8] [%],inhibition [9] [%],inhibition [10] [%],inhibition [11] [%],inhibition [12] [%],inhibition [13] [%],inhibition [14] [%],inhibition [15] [%],inhibition [16] [%],inhibition [17] [%],inhibition [18] [%],inhibition [19] [%],inhibition [20] [%]
FC(F)(F)c1cccc(-c2nn3ncccc3c2-c2ccnc(Nc3ccc4c(c3)OCCO4)n2)c1,2.43,1.59,3.33,0.49,0.92,1.89,2.98,1.74,3.43,2.28,4.46,0.29,-0.51,0.54,0.88,12.3,31.9,2.64,3.63,2.14
CCN(CC)S(=O)(=O)c1ccc(OC)c(Nc2ncc(-c3ccccc3)o2)c1,6.08,2.08,8.27,-0.4,-1.66,1.49,2.79,-0.98,2.66,4,4.29,2.03,3.38,2.65,1.48,1.95,-0.47,1.44,2.58,-0.45
COc1cccc(-c2c[nH]c3c(N/N=C/c4ccncc4)ncnc23)c1,6.66,3.84,15.2,1.55,4.18,7.71,11.3,5.73,6.91,9.18,11.2,1.17,8.13,2.94,3.56,9.72,11.1,2.74,8.15,6.06
Fc1ccc(-c2nn3ncccc3c2-c2ccnc(Nc3ccc4c(c3)OCCO4)n2)cc1,4.05,3.8,5.51,0.98,1.52,1.26,-1.02,3.9,5.77,0.23,2.12,1.43,-0.42,1.56,1.39,34.4,37.8,1.97,3.47,4.24
CCCN1CCC(c2ccc(Nc3nc(Nc4cc(F)ccc4C(N)=O)c4cc[nH]c4n3)c(OC)c2)CC1,43.6,20.9,71,7.54,37.9,0.91,10.7,58.3,80.9,3.52,50,1.99,8.21,1.84,3.23,5.33,11.9,9.11,50.1,12.2
CNC(=O)c1cncc(/C=C/c2ccccc2Cl)c1,1.63,-0.13,-0.98,-3.66,-4.17,1.43,3.35,-0.6,1.77,2.15,1.77,0.59,-3.35,0.55,1.05,0.66,-0.89,1.46,5.24,1.01
CNC(=O)c1cccc(C#Cc2cncnc2Nc2ccc(OCc3cccc(F)c3)c(Cl)c2)c1,1.97,0.91,1.19,-0.97,-3.36,-1.85,-0.79,0.62,2.35,-1.4,-1.89,-9.58,-6.14,1.01,0.58,1.88,1.66,-0.72,1.6,1.07
